Compound activity as filed in PubChem.
HEK cytotox: kills HEK 293 cells; HEK 293 viability, ATP luminescence (CellTiter-Glo), 48-72 h; Potency, µM (highest dose often 115 µM), usual class: inhibitors; 94,000 compounds, 6.6% hits; AID 1345083; further: nearly all actives have a fitted effect of over 60% in size
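HEK 293 cells seeded at 250 cells/well were exposed to compound for 48 or 72 hr at 37 degree Celsius. Viability taken as ATP content by CellTiter-Glo luminescence.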
NPR1 antag: antagonists of human natriuretic peptide receptor Npr1; HEK293 hNpr1 GloSensor cGMP, ANP-stimulated luminescence; P16066; Potency, µM (doses to about 46.3 µM), actives largely listed as inhibitors; AID 1347048; 76,000 compounds, 1.6% hits; calls by dose curve; further: nearly all actives have a fitted effect of over 60% in size
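Compound pre-incubated 30 min at room temperature on GloSensor-loaded HEK293 cells stably carrying hNpr1 and the pGS-40F cGMP biosensor. Stimulation uses hNppA at 0.1 nM final; luminescence is taken at baseline and 20 min post-agonist.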
Luciferase inh: inhibitors of firefly (Photinus pyralis) luciferase. AID 1347043. purified P. pyralis luciferase, luminescence, biochemical. Potency, µM (highest dose often 115 µM), most hits filed as inhibitors. 76,000 compounds, 2.5% hits. P08659; further: nearly all actives have a fitted effect of over 65% in size
Target sequence (P08659 whole entry, looked up): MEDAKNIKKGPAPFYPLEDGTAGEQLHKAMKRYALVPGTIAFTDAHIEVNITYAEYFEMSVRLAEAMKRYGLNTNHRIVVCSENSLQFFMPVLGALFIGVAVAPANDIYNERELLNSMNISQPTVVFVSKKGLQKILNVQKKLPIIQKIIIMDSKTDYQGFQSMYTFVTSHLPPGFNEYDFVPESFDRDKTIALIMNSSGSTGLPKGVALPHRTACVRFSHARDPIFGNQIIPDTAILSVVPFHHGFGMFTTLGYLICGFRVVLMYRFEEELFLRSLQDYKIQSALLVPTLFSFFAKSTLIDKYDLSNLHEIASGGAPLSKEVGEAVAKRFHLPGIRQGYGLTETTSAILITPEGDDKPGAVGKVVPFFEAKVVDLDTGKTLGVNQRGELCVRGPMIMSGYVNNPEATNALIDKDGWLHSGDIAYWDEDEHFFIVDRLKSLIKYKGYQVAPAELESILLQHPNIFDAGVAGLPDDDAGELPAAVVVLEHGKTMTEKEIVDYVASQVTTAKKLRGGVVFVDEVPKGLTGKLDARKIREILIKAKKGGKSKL
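Luminescence read by CCD imaging after purified firefly luciferase (10nM final) was added to substrate buffer holding 10uM D-luciferin and 10uM ATP, pH 7.5, pre-dosed with compound.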
NIH3T3 tox: cytotoxic compounds in NIH 3T3 cells | 94,000 compounds, 4.3% hits | AID 1345082 | NIH 3T3 viability, CellTiter-Glo ATP luminescence, 48-72 h | Potency, µM (top dose mostly 96.7 µM), usual class: inhibitors; further: nearly all actives have a fitted effect of over 55% in size
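Luminescent ATP readout (CellTiter-Glo, 10 min RT) after 48 or 72 hr compound exposure of NIH 3T3 cells seeded at 400 cells/well in 1536-well format; quantitative HTS.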
Numbers stand for hits; ! = a repeat was not active. Rows were chosen to be rich in hits. Some 11% of all compounds tested hit in one or more screens of this group. Unless noted, the call rests on the fitted dose curve; in most records, active means well fitted curve in the direction sought with a large enough effect; inconclusive means small, poorly fitted or top-dose-only effect, or another doubt; inactive means no such curve, though single readings can be large; an effect the other way counts as inactive or inconclusive.

Results for O=C(NC1CC1)C1CCCN(Cc2cccc(-c3cccs3)c2)C1 (centres undefined) ?
HEK cytotox: 39.8µM; NIH3T3 tox: inconclusive

What do the screens show for `O=C(C1CC1)N1CCN(c2nccc(Nc3ccccc3Cl)n2)CC1`?
HEK cytotox: inconclusive; NIH3T3 tox: 22µM

How did CC(C)OC(=O)N1CCC(COc2ccc3c(cnn3CCC(=O)O)c2)CC1 do in these assays?
HEK cytotox: inactive; NPR1 antag: inactive; Luciferase inh: inconclusive; NIH3T3 tox: 28µM

What do the screens show for `O=c1c2nc(Nc3cccc(F)c3)ccc2ncn1-c1cccnc1`?
HEK cytotox: inconclusive; NPR1 antag: inconclusive; Luciferase inh: inactive; NIH3T3 tox: inconclusive

Results for Cc1ccc2nc(C3CCCN(Cc4cccc(-c5cccnc5)c4)C3)[nH]c(=O)c2c1 (centres undefined) ?
HEK cytotox: 32µM!; NPR1 antag: inactive; Luciferase inh: inactive; NIH3T3 tox: inconclusive

What do the screens show for `O=C(c1ccc(C(F)(F)F)cc1)N1CCC2(CC1)CCN(Cc1cccs1)c1ccccc1O2`?
HEK cytotox: 25µM; NPR1 antag: inactive; Luciferase inh: inactive; NIH3T3 tox: 13µM

Results for O=C(NCc1ccccc1)C1CCCN(c2nccc(Nc3ccccc3F)n2)C1 (centres undefined) ?
HEK cytotox: 18µM; NIH3T3 tox: 32µM

How did O=C1N(Cc2ccc(F)c(F)c2)CCCC12CCN(c1nc3ccccc3o1)C2 (centres undefined) do in these assays?
HEK cytotox: inconclusive; NPR1 antag: inactive; Luciferase inh: 40µM; NIH3T3 tox: 40µM

Results for CCN1c2cc(C(=O)Nc3cccc(F)c3)ccc2C(=O)N2CCCCCC21 (centres undefined) ?
HEK cytotox: inconclusive; NPR1 antag: inactive; Luciferase inh: inactive; NIH3T3 tox: inconclusive

What do the screens show for `O=C(NC1CCN(c2cc(-c3ccccc3)[nH]n2)CC1)c1ccc2ccccc2n1`?
HEK cytotox: 50µM; NPR1 antag: inactive; Luciferase inh: inactive; NIH3T3 tox: 28µM

What do the screens show for `CCCC1c2nccn2CCCN1C(=O)c1cnco1` (centres undefined)?
HEK cytotox: inactive; NPR1 antag: inactive; Luciferase inh: inactive; NIH3T3 tox: inactive

What do the screens show for `CCN1c2cc(C(=O)Nc3cccc(C)c3)ccc2C(=O)N2CCCCC21` (centres undefined)?
HEK cytotox: 32µM; NPR1 antag: inactive; Luciferase inh: inactive; NIH3T3 tox: 35µM

How did O=c1n(Cc2ccc3ccccc3n2)nc(C2CCNCC2)n1Cc1ccccc1 do in these assays?
HEK cytotox: inactive; NPR1 antag: inactive; Luciferase inh: inactive; NIH3T3 tox: inactive

Results for CC(C)CNC(=O)c1ccc2c(c1)C1(CCN(C)C1)CN2CC1CC1 (centres undefined) ?
HEK cytotox: inconclusive; NPR1 antag: inactive; Luciferase inh: inactive; NIH3T3 tox: inconclusive

How did NCc1cccc(-c2ccc(O)cc2)c1 do in these assays?
HEK cytotox: inactive; NIH3T3 tox: inactive

What do the screens show for `COc1ccc(-c2nc(C)nc3c2CN([S+](=O)([O-])c2cccs2)CC3)cc1`?
HEK cytotox: inactive; NIH3T3 tox: 28µM

What do the screens show for `N#Cc1cccc(-c2c(C(=O)NCc3ccccc3F)nc3sccn23)c1`?
HEK cytotox: inactive; NIH3T3 tox: inactive

Results for COc1cc(C)c(-c2nc(CN3CCOC(CCN)C3)c(C)o2)cc1C (centres undefined) ?
HEK cytotox: 45µM; NPR1 antag: inactive; Luciferase inh: inactive; NIH3T3 tox: inconclusive

Results for CCn1ncc(CN2CCCCCNC(=O)CC2c2ccccc2)c1C (centres undefined) ?
HEK cytotox: inactive; NPR1 antag: inactive; Luciferase inh: inactive; NIH3T3 tox: inactive

What do the screens show for `Cn1cc(-c2cn(C)c(=O)n3cc(COc4ccc(Cl)cc4)nc23)cn1`?
HEK cytotox: 71µM; NPR1 antag: inactive; Luciferase inh: inconclusive; NIH3T3 tox: inconclusive

Results for COC(=O)[C@@H]1Cc2c([nH]c3ccccc23)[C@H]2C[C@@H](NCCN(C)C)C[C@@H](c3cccc(Cl)c3)N21 ?
HEK cytotox: 6.31µM; NPR1 antag: inactive; Luciferase inh: inconclusive; NIH3T3 tox: 4.47µM

What do the screens show for `COc1ccc(C2(C(=O)NCc3cccc(N)c3)CCOCC2)cc1`?
HEK cytotox: inactive; NIH3T3 tox: inactive

How did Cc1ccc(OCc2nc(C3CCN(S(=O)(=O)Cc4ccccc4F)C3)no2)cc1 (centres undefined) do in these assays?
HEK cytotox: 25.1µM; NPR1 antag: inconclusive; Luciferase inh: inactive; NIH3T3 tox: inconclusive

Results for CCc1ccc(CN2CCCC(CNC(=O)c3cccc(OC)c3OC)C2)o1 (centres undefined) ?
HEK cytotox: inconclusive; NPR1 antag: inactive; Luciferase inh: inactive; NIH3T3 tox: inactive

Results for COCCN1CCCC[C@]2(C[C@H](CO)[C@H](c3ccco3)N2C(=O)Cc2ccc(OC)cc2)C1=O ?
HEK cytotox: inconclusive; NIH3T3 tox: inactive

Results for COc1ccc2c(c1)CN(CC1CC1)C(=O)CCN2C(=O)C1CCC1 ?
HEK cytotox: inactive; NIH3T3 tox: inconclusive

How did Cn1nc(C2CCCN2)c2c(C(=O)N3CCC(F)CC3)cc(C3CC3)nc21 (centres undefined) do in these assays?
HEK cytotox: inactive; NIH3T3 tox: inactive

How did Cc1ccsc1CN1CCCC(c2nc(-c3cccnc3)no2)CCNC(=O)CC1 (centres undefined) do in these assays?
HEK cytotox: inconclusive; NPR1 antag: inactive; Luciferase inh: inactive; NIH3T3 tox: inconclusive

What do the screens show for `CC(C)N1CCN(C(=O)C2CCN(c3cnn(Cc4ccccc4)c(=O)c3)C2)CC1` (centres undefined)?
HEK cytotox: inactive; NIH3T3 tox: inactive

How did CN(C)CCNC(=O)c1ccc2c(c1)C1(CCCN(CC3CC3)C1)CN2C (centres undefined) do in these assays?
HEK cytotox: inconclusive; NPR1 antag: inactive; Luciferase inh: inactive; NIH3T3 tox: 89.1µM

What do the screens show for `COc1ccc2nc([C@H]3CCN(Cc4ccc5c(c4)OCO5)C3)[nH]c2c1`?
HEK cytotox: inconclusive; NPR1 antag: inactive; Luciferase inh: inactive; NIH3T3 tox: inconclusive

How did COc1ccccc1-c1[nH]nc2ncc(-c3c(C)noc3C)nc12 do in these assays?
HEK cytotox: 89.1µM; NPR1 antag: inactive; Luciferase inh: inactive; NIH3T3 tox: inconclusive

How did COc1ccc(C(=O)N2C[C@@H]3C[C@H](C2)c2ccc(NC(=O)Nc4cccc(C#N)c4)c(=O)n2C3)cc1 do in these assays?
HEK cytotox: inconclusive; NPR1 antag: inactive; Luciferase inh: 25µM; NIH3T3 tox: inconclusive

What do the screens show for `Cc1nc2c(OCC(=O)c3ccccc3)cccn2c(=O)c1-c1cc(C)n(-c2ccccc2)n1`?
HEK cytotox: inconclusive; NPR1 antag: inactive; Luciferase inh: 40µM; NIH3T3 tox: inactive

How did Cc1ccc(-c2c(C(=O)NCc3cccc(C(F)(F)F)c3)nc3sccn23)cc1 do in these assays?
HEK cytotox: 22µM; NIH3T3 tox: inconclusive

What do the screens show for `CN1C[C@@H](NS(=O)(=O)c2ccccc2)C[C@H]1c1nc(-c2ccc(F)cc2)no1`?
HEK cytotox: 100µM; NPR1 antag: inactive; Luciferase inh: inconclusive; NIH3T3 tox: inconclusive
